High-throughput results (PubChem)
GSH bead fluor: compound fluoresces at 488/530 nm on GSH beads. GSH beads flow cytometry, compound fluorescence 488/530 nm; stronger effect = higher value. fluorescence (KMESF) at 10 µM. actives 0.25% (n = 190,000); in the data active means fluorescence above about 89;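 further: glutathione beads carrying GST-tagged Bcl family fusion proteins plus one bare bead set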
EP2 antag: blocks the human prostaglandin E2 receptor EP2. C6 glioma cells expressing human EP2, cAMP TR-FRET; cells stimulated with saturating PGE2. P43116. inhibition, % at 25 µM. actives 0.52% (n = 260,000);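 active means percent inhibition above 40 after rounding to a whole number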;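 further: rat C6 glioma host cells with rolipram phosphodiesterase inhibitor present; the protocol text gives 20 µM as final concentration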
Target sequence (P43116 whole entry, looked up): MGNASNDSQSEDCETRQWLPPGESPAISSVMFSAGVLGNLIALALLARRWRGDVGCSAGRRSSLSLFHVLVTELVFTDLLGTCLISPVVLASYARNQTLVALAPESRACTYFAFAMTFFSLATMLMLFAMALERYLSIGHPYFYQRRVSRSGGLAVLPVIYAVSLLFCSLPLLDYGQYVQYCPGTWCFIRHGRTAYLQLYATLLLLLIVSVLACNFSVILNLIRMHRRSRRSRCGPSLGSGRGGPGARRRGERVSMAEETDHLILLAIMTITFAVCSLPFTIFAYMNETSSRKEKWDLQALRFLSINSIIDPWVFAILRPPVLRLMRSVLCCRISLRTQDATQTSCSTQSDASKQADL
Avidin bead fluor: compound fluoresces at 488/530 nm on avidin beads | compound fluorescence 488/530 nm, flow cytometry; stronger effect = higher value | fluorescence (KMESF) at 10 µM | actives 0.38% (n = 220,000); in the data active means fluorescence above about 47
HMGR II inh: E. faecalis class II HMG-CoA reductase inhibition; AID 1066; actives 0.41% (n = 190,000); purified E. faecalis HMGR, NADPH absorbance 340 nm kinetic; inhibition, % at 10 µM;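 active means inhibition above a set limit, the median over all tested compounds plus 3 SD, cut at about 9.5% in these data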;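 further: enzyme runs in reverse so mevalonate oxidation gives rising NADPH absorbance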
EP2 modulator: EP2 receptor (human) modulation | P43116 | EP2-expressing cells, cAMP HTRF FRET, PGE2 co-stimulation | induction, % at 25 µM | actives 0.83% (n = 260,000) | AID 940;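 active means compounds whose cAMP rise, as percent of the full-agonist control response, exceeds 60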;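 further: rat C6 glioma line stably carrying human EP2 under a CMV promoter; the protocol text gives 20 µM as final concentration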
A number is an active result; i = inactive; nt = no result shown; ! = not confirmed by another sample. Only some compounds are listed: those with a hit (about 2.1% of all), similar ones and a draw of the others.

SMILES | GSH bead fluor | EP2 antag | Avidin bead fluor | HMGR II inh | EP2 modulator
N=C(N)SCCc1ccccn1 | nt | 44! | nt | nt | i
Cc1ccc(C(C(=O)NC(C)(C)C)N(Cc2ccccc2)C(=O)c2snc(C(N)=O)c2N)o1 (stereo unspecified) | i | i | 128 | i | i
CC1CCN(S(=O)(=O)c2cccc(C(=O)Oc3ccc([N+](=O)[O-])cc3)c2)CC1 | i | 40 | i | i | i
CC[n+]1c(/C=C2\C=C(C)CC(C)(C)C2)sc2ccccc21 | i | i | i | i | i
CCOC(=O)c1c(C)[nH]sc1=S | i | nt | i | i | 64
O=C(Nc1cc(C(F)(F)F)ccc1Cl)c1nc2ncccn2n1 | nt | i | nt | nt | i
CCC1CCCCN1c1nc(-c2ccncc2)nc2ccccc12 (stereo unspecified) | i | i | i | i | i
CCc1nc2sc3c(c2c2nnc(SCC(=O)O)n12)CCCC3 | nt | i | nt | nt | i
O=C(Nc1ccccn1)C(=O)N1CCCCC1 | 96 | i | i | i | i
CC[n+]1c(/C=C2\Sc3ccc4ccsc4c3N2C)ccc2cc(C)ccc21 | nt | i | nt | nt | i
Cc1ccc(-c2nc3cc(N)ccc3o2)c(C)c1 | i | 41.3 | i | i | i
Clc1ccc2c(c1)c1cc(Cl)ccc1n2CN1CCOCC1 | i | i | i | i | 64.4
COC(=O)N/N=C/c1ccc(-c2ccc(Cl)cc2Cl)o1 | nt | i | i | nt | i
ClC(=Nc1cccc2ccccc12)N(c1ccccc1)c1ccccc1 | nt | 39.7 | nt | nt | i
Fc1cccc(F)c1C(Nc1nncs1)Nc1nncs1 | nt | 46 | nt | nt | i
CCCCOc1ccc(C2CC(=O)NC2=O)cc1 (stereo unspecified) | i | i | 79 | i | i
Cc1cc(C)c2cc(CN(Cc3ccco3)Cc3nnnn3C3CCCCC3)c(=O)[nH]c2c1 | nt | i | nt | nt | 68.8
CCSc1nc(-c2cccs2)nc2ccccc12 | i | i | i | i | 64.2
Nc1nc(Nc2ccccc2F)nc2ccccc12 | nt | i | nt | nt | i
Cc1cccc(NC(=O)c2cc(NC(=O)C3CCCCC3C(=O)O)ccc2N2CCCCC2)c1 (stereo unspecified) | i | i | i | i | i
CSc1ncccc1C(=O)Nc1ccc(OC(F)(F)F)cc1 | i | i | i | i | i
CN(C)c1cccc2cccc(N(C)C)c12 | nt | i | i | nt | i
NCOC(=O)Cc1ccc(Br)cc1 | nt | 54 | nt | nt | i
CC1(c2ccccc2)CC(c2ccccc2)=Nc2ccccc2N1 (stereo unspecified) | nt | i | i | nt | 87.8
COc1ccc(-c2nc(N)c3ncn([C@H]4O[C@H](CO)[C@@H](O)[C@@H]4O)c3n2)cc1 | nt | 52.0 | nt | nt | i
SMILES | GSH bead fluor | EP2 antag | Avidin bead fluor | HMGR II inh | EP2 modulator
CCN1c2ncccc2C(=O)NC12CCN(C(=O)CN1CCCC1)CC2 | nt | nt | nt | nt | i
Cc1ccc2[nH]c(=O)c(C(c3nnnn3Cc3ccc(F)cc3)N3CCCC(C)C3)cc2c1 (stereo unspecified) | nt | i | nt | nt | i
CCOC(=O)CN(C(=O)CSc1nnc2c(n1)[nH]c1ccccc12)c1ccccc1 | i | i | i | i | i
COc1ccc2oc(=Nc3ccc(C(=O)O)cc3)c(C(=O)NCc3ccco3)cc2c1 | i | i | i | 15.4 | i
COc1ccccc1CNC(=O)c1csc(Cc2ccc(Cl)cc2)n1 | i | i | i | i | 62.1
CCOC(=O)/C(=C\c1ccc(-c2ccccc2)o1)C(C)=O | nt | i | nt | nt | i
CCOC(=O)CN(C(=O)CSc1nnc2c(n1)[nH]c1c(C)cc(C)cc12)c1ccccc1 | 257 | i | i | i | i
CC[n+]1ccc(/C=C/c2ccc(N(C)C)cc2)c2ccccc21 | i | 96 | i | i | i
COc1ccccc1NC(=O)C1CCCN(S(=O)(=O)c2ccc(Cl)cc2)C1 (stereo unspecified) | nt | i | nt | nt | i
Cc1c(C(=O)OCC(=O)N2c3ccccc3CC2C)oc2ccccc12 (stereo unspecified) | i | nt | 95 | i | i
CCCn1nc2cc(C(=O)NCCCCc3ccccc3)ccc2c1OCC | i | i | 52 | i | i
CC1(C)Cc2c(sc3c2c(=N)n(Cc2ccco2)c(=O)n3Cc2ccccc2)CO1 | i | i | i | i | i
O=C(C[n+]1ccc2ccccc2c1)c1cccc2ccccc12 | i | i | i | i | i
CC1(C)CC(=O)C2=C(C1)OC(N)=C(C#N)C2c1cc(Cl)ccc1Cl (stereo unspecified) | nt | i | nt | nt | i
COC(=O)c1ccccc1Nc1ccccc1 | i | i | i | i | 64
NC(=O)C1CCN(Cc2nnnn2C2CCCC2)CC1 | nt | i | nt | nt | i
CCc1nc(NC(=O)Cc2sc(C)nc2-c2ccccc2)sc1C | nt | i | nt | nt | i
Cc1ccc(NC(=O)C2CCN(C(=O)c3cccs3)CC2)cc1C | nt | i | nt | nt | i
CCN1/C(=C/c2ccc3cccc(C)c3[n+]2CC)Sc2ccccc21 | i | 63! | i | i | i
CC1CCCCN1c1nc(-c2ccncc2)nc2ccccc12 (stereo unspecified) | i | i | i | i | 64.6
COc1cc(OC)cc(C(=O)Nc2ccc(-c3nc4ccccc4o3)cc2)c1 | i | 52 | i | i | i
COc1ccccc1NC(=O)c1ccc2c(c1)N(CC(=O)N1CCCC1)C(=O)C(C)(C)O2 | nt | i | nt | nt | i
CSc1ccccc1NC(=O)CN(C1CCCCC1)S(C)(=O)=O | i | i | i | i | i
COC(=O)c1c(NC(=O)c2cccc(F)c2)sc(C(=O)NC2CCCCC2)c1C | nt | i | nt | nt | i
O=C(c1c[nH]c2ccc(S(=O)(=O)N3CCC4(CC3)OCCO4)cc2c1=O)N1CCOCC1 | i | i | 51 | i | i
SMILES | GSH bead fluor | EP2 antag | Avidin bead fluor | HMGR II inh | EP2 modulator
O=C(Nc1nn[nH]n1)c1nc(-c2ccccc2)cc(=O)[nH]1 | nt | 55 | nt | nt | i
Cc1[nH]nc2c1C(c1ccc(-c3ccccc3C#N)o1)C(C#N)=C(N)O2 (stereo unspecified) | i | 63 | i | i | i
Cc1ccccc1OCCn1c(=O)sc2ccccc21 | i | i | i | i | 63!
O=C(N/C=N/OCc1ccc(Cl)cc1Cl)NOCc1ncc(C(F)(F)F)cc1Cl | i | i | i | i | 61
CC(C)O/C(=N\S(=O)(=O)c1ccc(Cl)cc1)c1ccccc1 | i | i | i | i | i
O=C(COc1ccccc1)Nc1cc(C(F)(F)F)ccc1N1CCOCC1 | nt | i | nt | nt | i
